Results as given in PubChem BioAssay AID1159580 (chemical genetic matrix, 2015).
The whole screen tested about 5,500 compounds, of which about 2,000 (36%) were called active. About 18% were inconclusive and are not listed. No stated cut-off is given here; in the data, active means normalized growth mostly below about 0.91 (no sharp cut-off); inconclusive means no clear call, values can overlap the other calls; inactive means mostly above about 0.92. This is one part of the list.

Test: chemical genetic growth profiling, strain panel (AID 1159580);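 further: tested at 20 µM; growth read once vehicle control cultures reached saturation at 30 °C; 1 = growth at the plate median or of vehicle wells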
Details: S. cerevisiae deletion strains, growth OD

Measured: normalized growth

COc1ccccc1NC(=O)Nc1nn(C)c2cccc(OC)c12
inactive: locus YAR019C, strain CDC15, stronger effect = lower value 0.917 | locus YBL105C, strain PKC1, stronger effect = lower value 0.918 | locus YBR135W, strain CKS1, stronger effect = lower value 0.933 | locus YBR136W, strain MEC1, stronger effect = lower value 0.919 | locus YBR160W, strain CDC28, stronger effect = lower value 0.932 | locus YDL017W, strain CDC7, stronger effect = lower value 0.924 | locus YDL028C, strain MPS1, stronger effect = lower value 0.938 | locus YDL101C, strain DUN1, stronger effect = lower value 0.951 | locus YDL108W, strain KIN28, stronger effect = lower value 0.924 | locus YDL132W, strain cdc53, stronger effect = lower value 0.925 | locus YDL214C, strain PRR2, stronger effect = lower value 0.843 | locus YDR052C, strain DBF4, stronger effect = lower value 0.94 | locus YDR054C, strain cdc34, stronger effect = lower value 0.879 | locus YDR226W, strain ADK1, stronger effect = lower value 0.938 | locus YDR477W, strain SNF1, stronger effect = lower value 0.781 | locus YER123W, strain YCK3, stronger effect = lower value 0.811 | locus YER133W, strain GLC7, stronger effect = lower value 0.731 | locus YFL009W, strain cdc4, stronger effect = lower value 0.94 | locus YFL029C, strain CAK1, stronger effect = lower value 0.914 | locus YFR003C, strain YPI1, stronger effect = lower value 0.924 | locus YFR019W, strain FAB1, stronger effect = lower value 0.907 | locus YFR028C, strain CDC14, stronger effect = lower value 0.93 | locus YGR040W, strain KSS1, stronger effect = lower value 0.766 | locus YGR052W, strain FMP48, stronger effect = lower value 0.845 | locus YGR092W, strain DBF2, stronger effect = lower value 0.81 | locus YHR079C, strain IRE1, stronger effect = lower value 0.815 | locus YHR082C, strain KSP1, stronger effect = lower value 0.843 | locus YHR205W, strain SCH9, stronger effect = lower value 0.835 | locus YIL147C, strain SLN1, stronger effect = lower value 0.935 | locus YJL095W, strain BCK1, stronger effect = lower value 0.687 | locus YJL128C, strain PBS2, stronger effect = lower value 0.953 | locus YJL157C, strain FAR1, stronger effect = lower value 0.816 | locus YJR016C, strain ILV3, stronger effect = lower value 0.928 | locus YJR066W, strain TOR1 (second series), stronger effect = lower value 0.794 | locus YJR066W, strain TOR1, stronger effect = lower value 0.775 | locus YKL048C, strain ELM1, stronger effect = lower value 0.93 | locus YKL067W, strain YNK1, stronger effect = lower value 0.866 | locus YKL101W, strain HSL1, stronger effect = lower value 0.855 | locus YKL193C, strain SDS22, stronger effect = lower value 0.914 | locus YKL203C, strain TOR2, stronger effect = lower value 0.776 | locus YLR133W, strain CKI1, stronger effect = lower value 0.818 | locus YML070W, strain DAK1, stronger effect = lower value 0.824 | locus YMR001C, strain CDC5, stronger effect = lower value 0.902 | locus YMR205C, strain PFK2 (second series), stronger effect = lower value 0.863 | locus YMR277W, strain FCP1, stronger effect = lower value 0.918 | locus YNL006W, strain LST8, stronger effect = lower value 0.933 | locus YNL020C, strain ARK1, stronger effect = lower value 0.818 | locus YNL161W, strain CBK1, stronger effect = lower value 0.929 | locus YNL183C, strain NPR1, stronger effect = lower value 0.745 | locus YNL207W, strain RIO2, stronger effect = lower value 0.91 | locus YNL222W, strain SSU72, stronger effect = lower value 0.929 | locus YNL307C, strain MCK1 (second series), stronger effect = lower value 0.827 | locus YOL078W, strain AVO1, stronger effect = lower value 0.914 | locus YOL136C, strain PFK27, stronger effect = lower value 0.81 | locus YOR061W, strain CKA2, stronger effect = lower value 0.866 | locus YOR119C, strain RIO1, stronger effect = lower value 0.8 | locus YOR231W, strain MKK1, stronger effect = lower value 0.734 | locus YOR329C, strain SCD5, stronger effect = lower value 0.933 | locus YPL031C, strain PHO85, stronger effect = lower value 0.724 | locus YPL153C, strain RAD53, stronger effect = lower value 0.742 | locus YPL204W, strain HRR25, stronger effect = lower value 0.719 | locus YPL209C, strain IPL1, stronger effect = lower value 0.943 | locus YPR025C, strain CCL1, stronger effect = lower value 0.926 | locus YPR106W, strain ISR1, stronger effect = lower value 0.916 | locus YPR111W, strain DBF20, stronger effect = lower value 0.919 | strain NNK1, stronger effect = lower value 0.908 | strain TSCII, stronger effect = lower value 0.915
active: locus YHR030C, strain SLT2, stronger effect = lower value 0.637 | locus YLR113W, strain HOG1, stronger effect = lower value 0.599 | locus YLR403W, strain SFP1, stronger effect = lower value 0.649 | locus YPL256C, strain CLN2, stronger effect = lower value 0.73
